Compounds with a hit are over-represented: about 11% of the library has one in this group of screens.
ALDH1A1 inh = qHTS Assay for Inhibitors of Aldehyde Dehydrogenase 1 (ALDH1A1); Aldehyde dehydrogenase 1A1 (Homo sapiens), P00352; Purified ALDH1A1, NADH fluorescence, propionaldehyde substrate; Potency, µM (series often up to 75.3 µM), for inactives: at the highest dose activity, negative = inhibition, hits mostly inhibitors; 220,000 tested, 7.3% active; active = well fitted inhibition curve with a large enough effect, not every such curve was filed as active; inconclusive = small, poorly fitted or top-dose-only effect, or another doubt; inactive = no such curve, though single readings can be large or run the other way;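 also: potency is read from the fitted curve at half-maximal effect; plate controls were no enzyme wells and a reference inhibitor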
Target sequence (P00352 whole entry, looked up): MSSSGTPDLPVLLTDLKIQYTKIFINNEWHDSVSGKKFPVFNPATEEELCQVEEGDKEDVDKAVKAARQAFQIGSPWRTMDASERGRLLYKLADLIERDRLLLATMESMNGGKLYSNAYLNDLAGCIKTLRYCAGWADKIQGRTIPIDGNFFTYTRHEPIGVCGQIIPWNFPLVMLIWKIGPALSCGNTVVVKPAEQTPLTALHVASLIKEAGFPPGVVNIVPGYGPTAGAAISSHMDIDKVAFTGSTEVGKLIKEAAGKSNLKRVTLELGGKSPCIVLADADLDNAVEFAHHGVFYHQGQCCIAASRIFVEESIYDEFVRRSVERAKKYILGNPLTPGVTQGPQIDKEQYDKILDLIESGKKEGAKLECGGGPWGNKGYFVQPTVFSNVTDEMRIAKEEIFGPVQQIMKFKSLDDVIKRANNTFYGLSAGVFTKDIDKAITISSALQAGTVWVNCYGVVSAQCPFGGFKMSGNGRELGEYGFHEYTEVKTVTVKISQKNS
IMPase Li cell = qHTS Assay for Identifying the Cell-Membrane Permeable IMPase Inhibitors: Potentiation with Lithium | CHO-M1 cells, IP1 TR-FRET (IP-One), carbachol + lithium | Potency, µM (series often up to 59.4 µM), inactives show at the highest dose activity, negative = IMPase inhibition, hits mostly inhibitors | 210,000 tested, 0.35% active | AID 1457, 2008;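 also: IP1 builds up when IMPase is blocked and the TR-FRET signal falls; potency is read from the fitted curve at half-maximal effect; plate controls were basal vehicle for no effect and high inhibitor control for full effect; nearly all actives have a fitted effect of over 50% in size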
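Test compounds were applied to CHO-M1 cells previously cultured for 16–30 h at 2000 per well. A small lithium amount accompanied them; after 30 min at 37C, IP1 was quantified by TR-FRET.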
ALOX12 inhib = qHTS Assay for Inhibitors of 12-hLO (12-human lipoxygenase); Polyunsaturated fatty acid lipoxygenase ALOX12 (Homo sapiens), P18054; purified 12-hLO, xylenol orange hydroperoxide absorbance; Potency, µM (titrated, usually from 57.1 µM), for the others: at the top dose activity change, negative = inhibition, hits mostly inhibitors; 150,000 tested, 0.12% active; AID 1452, 2008; also: potency is read from the fitted curve at half-maximal effect; nearly all actives have a fitted effect of over 55% in size
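150 nM 12hLO, 25 mM Hepes pH 7.0 + 0.01% Triton X-100; cpd preinc 15 min RT; 40 uM arachidonic acid, 30 min RT; Fe-XO 30 min; A573/A405 ratio as read-out.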
PNC inhibitor = High Content Assay for Compounds that inhibit the Assembly of the Perinucleolar Compartment | activity change (PNC), negative = inhibition, % at 10 µM | 140,000 tested, 3.1% active | AID 2417, 2010 | PC3M PTB-GFP, PNC prevalence imaging, 16 h; hits give low values;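 active = readout at or below -70, meaning at least 70% loss of cells showing the perinucleolar compartment, a nuclear body marking cancer cells; inconclusive = readout between -30 and a set limit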;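 also: plate controls were DMSO wells for no effect and camptothecin positive control wells for full effect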
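Read-out is percentage of cells bearing a perinucleolar compartment, from automated 20x imaging of fixed, Hoechst-stained PC3M PTB-GFP cells. Cells were seeded 4 h, then exposed 16 h to compound (23 nl of library stock) in duplicate plates.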
IMPase inh = qHTS Assay for Identifying the Cell-Membrane Permeable IMPase Inhibitors; 120,000 tested, under 10 active; inhibition (IP1 accumulation), % at 46.1 µM; CHO-M1 cells, IP1 accumulation, HTRF TR-FRET ratio; AID 901, 2007; active = well fitted curve in the direction sought with a large enough effect in the signal ratio, not every such curve was filed as active; inconclusive = small, poorly fitted or top-dose-only effect, or a change in a side signal; inactive = no such curve, though single readings can be large or run the other way; the % refers to the signal ratio;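 also: cells stimulated with carbachol in lithium chloride buffer; plate controls were DMSO basal wells for no effect and reference inhibitor wells for full effect; higher means more IMPase inhibition seen as more IP1 and lower FRET ratio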
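CHO-M1, 2000 cells/well, cultured 16–30 h; cpd up to 46 uM; carbachol (50 uM solution, stimulation buffer w/ 50 mM LiCl, pH 7.4), 30 min 37C; IP-One TR-FRET, 10 min RT; Ex 320/Em 665, 620; Hill-fit AC50.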
HPGD block = qHTS Assay for Inhibitors of HPGD (15-Hydroxyprostaglandin Dehydrogenase). purified HPGD, NADH fluorescence kinetic, PGE2 substrate. Potency, µM, inactives show at the top dose activity change, negative = inhibition, actives largely listed as inhibitors. 150,000 tested, 4.3% active. AID 894, 2007; active = well fitted inhibition curve with a large enough effect, not every such curve was filed as active; inconclusive = small, poorly fitted or top-dose-only effect, or another doubt; inactive = no such curve, though single readings can be large or run the other way; also: potency is read from the fitted curve at half-maximal effect
Target sequence (P15428 whole entry, looked up): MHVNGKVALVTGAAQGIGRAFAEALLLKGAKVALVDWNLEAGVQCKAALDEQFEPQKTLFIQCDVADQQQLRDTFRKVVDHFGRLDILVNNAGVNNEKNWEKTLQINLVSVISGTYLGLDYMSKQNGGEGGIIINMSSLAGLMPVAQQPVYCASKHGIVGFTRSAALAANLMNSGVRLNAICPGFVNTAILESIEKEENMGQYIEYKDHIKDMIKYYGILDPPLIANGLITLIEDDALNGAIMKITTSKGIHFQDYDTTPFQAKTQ
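NADH formation kinetics: reaction with 30 uM PGE2 and 1 mM NAD+ (final), 20 nM enzyme, Tris-HCl pH 8 with Tween 20, after 15 min compound preincubation at room temperature. Fluorescence change, last versus first of five reads.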
* = called active by the depositor; ? = inconclusive; nt = no result given; [ ] = another dose, or the depositor's remark. Unless noted, calls follow the shape of the dose curve; as a rule, active = well fitted curve in the direction sought with a large enough effect; inconclusive = small, poorly fitted or top-dose-only effect, or another doubt; inactive = no such curve, though single readings can be large; an effect the other way counts as inactive or inconclusive. Unless noted, % is scaled to controls: 0 for no effect and ±100 for the full control effect.

SMILES	ALDH1A1 inh	IMPase Li cell	ALOX12 inhib	PNC inhibitor	IMPase inh	HPGD block
OCCCNC(=S)Nc1ccc(Nc2ccccc2)cc1	-1%	1%	nt	nt	nt	nt
Cc1cccc(C)c1NC(=O)Cn1c(=O)n(CCCS(=O)(=O)C2CCCCC2)c(=O)c2ccccc21	nt	nt	nt	nt	2	nt
CN(c1ccccc1)c1ccc(/C=C(\CCC(=O)O)c2nc3ccccc3s2)cc1[N+](=O)[O-]	13µM*	4%	-1%	36	nt	25µM*
O=C(CSc1nc2cc(S(=O)(=O)N3CCOCC3)ccc2o1)Nc1c(F)cccc1F	4µM*	-1%	nt	nt	nt	nt
O=C(Cc1csc(N2CCOCC2)n1)N/N=C/c1ccc(O)c(O)c1O	7.5µM*	22%	nt	nt	nt	nt
COc1ccc2c(C(=O)CN3CCSCC3)c[nH]c2c1	28µM*	nt	nt	nt	nt	nt
CCc1ccc(Nc2ncccc2C#N)cc1	-11%	-15%[38.3 µM]	-5%	36	2	?
CCOC(=O)C1OC1c1ccccc1 (configuration not stated)	4%	6%	-2%	nt	nt	-9%
Cc1ccc(C(=O)O)cc1NC(=S)NC(=O)c1ccc([N+](=O)[O-])cc1Cl	?	-4%	-1%	-17	nt	-4%
COc1ccc(NC(=O)CSC2CC(=O)N(c3ccc4c(c3)OCCO4)C2=O)cc1 (configuration not stated)	14µM*	24%[38.3 µM]	-2%	42	-1	2%
Cc1cc2c(nc1C)CCCN2C[C@H](O)CN1CCCc2nc(-c3ccc(Br)cc3)ccc21	1%[13.5 µM]	nt	nt	nt	nt	nt
COc1ccc(C2CC(=O)c3c([nH]c(C(=O)OC4CCCCCC4)c3C)C2)cc1OC (configuration not stated)	nt	nt	nt	nt	2	nt
COC(=O)N/N=C/c1cc(Cl)c(OCc2ccc(F)cc2)c(OC)c1	8%	8%	-1%	-87*	nt	-13%
c1ccc(Cn2nnnc2CN2CCN(Cc3ccc4c(c3)OCO4)CC2)cc1	20µM*	nt	-4%	-18	8	nt
Cc1cc(=O)[nH]c(N/N=C/c2sccc2C)n1	3%	-1%	-6%	-9	nt	40µM*
C=C(CC(=O)OC)C[C@]1(CC(=O)OC)CC2(CC=C(C)C)C(=O)C(C(=O)c3ccccc3)=C(OC(=O)c3ccc(Br)cc3)C(CC=C(C)C)(C1)C2=O (some centres not stated)	2%[13.5 µM]	nt	nt	nt	nt	nt
CCCCOn1c(C)c(C(C)=O)c2c3no[n+]([O-])c3ccc21	2%	16%	nt	nt	nt	nt
Cc1ccccc1N(C)S(=O)(=O)c1ccc2[nH]cc(C(=O)NCC3CCCO3)c(=O)c2c1 (configuration not stated)	?	23%[38.3 µM]	-3%	-84*	3	?
C/C(=N\NC(=O)c1ccncc1)c1cc2ccccc2oc1=O	13%	0%	1%	?	nt	?
CN(C)/N=N\c1nc[nH]c1C(N)=O	-6%[20.9 µM]	-1%	9%[25.6 µM]	nt	6[20.6 µM]	-9%
COc1ccc(-n2c(SCC#N)nnc2-c2ccc(NS(=O)(=O)c3ccc(C)cc3)cc2)cc1	?	-2%[38.3 µM]	-24%	?	10	14µM*
O=C(Oc1cccc(N2C(=O)CCC2=O)c1)c1ccccc1	-2%	-4%	2%	-5	2	-15%
O=C(Nc1cccnc1)c1ccc(COc2ccccc2Cl)o1	-3%	-8%[38.3 µM]	1%	-2	7	14µM*
COCCNC(=O)C(c1ccc(Cl)cc1)N(CCOC)C(=O)CCC(=O)Nc1nccs1 (configuration not stated)	9%	4%	nt	nt	nt	nt
CN(C)c1ccc(CN(C(=O)C2COc3ccccc3O2)C2CCS(=O)(=O)C2)cc1 (configuration not stated)	4.5µM*	nt	-18%	11	5	nt
SMILES	ALDH1A1 inh	IMPase Li cell	ALOX12 inhib	PNC inhibitor	IMPase inh	HPGD block
Cc1ccc(C)c(OCCn2cc(/C=C(\C#N)C(=O)NCc3ccco3)c3ccccc32)c1	30%	11%	0%	-86*	nt	18%
COc1cccc(NC(=O)CN2CCN(S(=O)(=O)c3ccc(F)cc3)CC2)c1	10%	31%[38.3 µM]	-4%	-111*	8	1%
O=C(O)c1cccc(NC(=S)N/N=C/c2ccccn2)c1	20µM*	15%	nt	nt	nt	nt
CCOc1ccccc1-c1ccc(C(=O)O)o1	?	-15%	-3%[0.00818 µM]	nt	nt	?
CCOC(CNC(=O)c1ccc2c(c1)ncn2-c1cccc(F)c1)OCC	2%	1%	nt	nt	nt	nt
CCC(=O)N[C@@H]1CCc2cccc(OC)c2C1	3%	11%	-2%	nt	2	-21%
O=C(NCc1ccncc1)c1ccc(Br)o1	3.5µM*	-2%[38.3 µM]	-4%	5	9	-11%
COc1ccccc1-c1nc(-c2ccc(C)nc2OC)no1	?	6%	-6%	-98*	-6	-17%
C[C@@H]1CCC2C(C)(C)C3CC21CC[C@@]3(C)O (some centres not stated)	-10%	6%	nt	nt	nt	-8%
Cc1cc(C)c(C#N)c(SCC2COc3ccccc3O2)n1 (configuration not stated)	?	-26%[38.3 µM]	-15%	-24	?	14µM*
Cc1ccc2cc3cc(C(=O)N4CCN(c5cccc(C(F)(F)F)c5)CC4)sc3nc2c1	nt	nt	nt	nt	6	nt
COc1cccc(-c2cc(=O)c3ccccc3o2)c1N	?	9%	-10%	nt	6	13µM*
Cc1ccc(C(=O)c2nocc2C(=O)c2cccs2)cc1	3.2µM*	27%[38.3 µM]	-10%	-20	-5	22µM*
O=c1cnc2cnc(Nc3ccccc3)nc2n1Cc1cccs1	1%	28%	nt	nt	nt	nt
COc1ccc(CN(C(=O)CSc2nnc(-c3ccccc3C)o2)c2ccc(F)cc2)cc1	2.5µM*	9%	-4%	72	12	?
CCn1c(CNC(C)=O)nnc1SCC(=O)c1ccc(Br)cc1	15µM*	12%[38.3 µM]	-17%	8	1	?
O=C(CN1C(=O)NC2(CCSC2)C1=O)N1CCN(c2ccc(F)cc2)CC1 (configuration not stated)	20µM*	-11%[38.3 µM]	-6%	-21	-2	-3%
CC(=O)ON(C(C)=O)S(=O)(=O)c1ccc(Cl)cc1	-7%	0%	-4%	nt	1	2%
O=C(CCSc1ccccc1)N1CCN(C(=O)c2ccco2)CC1	22µM*	21%[38.3 µM]	5%	-91*	-4	-14%
O=C(Nc1ccccc1)N1CCCc2ccccc21	5%	6%	4%	-100*	-6	-28%
N#Cc1ccccc1-c1ccc2ncnc(N3CCNCC3)c2c1	-11%	1%	-4%	nt	nt	?
